# The list is not random: actives were taken first. Their share in the collection is about 5.9%.
# GLP1R cytotox = qHTS of GLP-1 Receptor Inverse Agonists: Cytotox Screen. HEK293 cAMP-luciferase reporter cells, luminescence, 24 h. Potency, µM (top dose mostly 38.3 µM), for the others: top-dose activity change, negative = inhibition, most hits filed as inhibitors. hit rate 0.13% among 410,000. AID 624418, 2012;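 also: loss of luciferase light is scored as toxicity; % is scaled to controls: 0 for no effect and ±100 for the full control effect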
#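 1536-well qHTS counterscreen of the MLSMR; 200 cells/uL, 12 h pre-incubation, 23 nL cpd, 24 h at 37 deg C 5% CO2, luciferase detection reagent, 12 min RT, luminescence. Inhibition = undesired.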
# GLP-1R agonist = qHTS of GLP-1 Receptor Agonists; HEK293 GLP-1R CRE-luciferase, luminescence, 4-6 h; cells express a hypersensitive GLP-1R form; hit rate 0.007% among 380,000; Potency, µM (top dose mostly 45.6 µM), for the others: at the top dose activation, actives largely listed as activators; also: % of control where 0% means no effect
# Target sequence (P43220 whole entry, looked up): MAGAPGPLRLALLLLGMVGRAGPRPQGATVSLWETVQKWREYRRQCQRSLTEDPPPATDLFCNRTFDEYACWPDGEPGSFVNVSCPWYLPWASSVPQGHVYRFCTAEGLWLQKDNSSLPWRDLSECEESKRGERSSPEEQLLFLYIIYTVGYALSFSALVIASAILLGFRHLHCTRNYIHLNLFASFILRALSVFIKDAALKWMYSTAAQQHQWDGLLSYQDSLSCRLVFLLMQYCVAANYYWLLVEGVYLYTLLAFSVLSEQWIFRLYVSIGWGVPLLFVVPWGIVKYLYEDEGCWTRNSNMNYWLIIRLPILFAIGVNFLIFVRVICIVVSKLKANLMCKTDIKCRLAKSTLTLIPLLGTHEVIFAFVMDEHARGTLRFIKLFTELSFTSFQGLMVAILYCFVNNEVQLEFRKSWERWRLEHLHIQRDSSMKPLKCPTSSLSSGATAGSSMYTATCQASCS
# RORgamma inh = qHTS for inhibitors of ROR gamma transcriptional activity. Nuclear receptor ROR-gamma (Mus musculus), P51450. Drosophila S2 Gal4-RORgamma UAS-luciferase reporter, 20 h. Potency, µM (series often up to 53.6 µM), inactives show at the highest dose activity change, negative = inhibition, most hits filed as inhibitors. hit rate 5.4% among 310,000; also: % is scaled to controls: 0 for no effect and ±100 for the full control effect; nearly all actives have a fitted effect of over 60% in size
#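 Luminescence from a UAS-regulated Photinus luciferase reporter in stably transfected Drosophila Schneider cells is measured; decreased signal marks ROR gamma inhibition. Fusion expression is induced by 700 uM copper sulfate for 20 hr.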
# VP16 counter = VP16 counterscreen qHTS for inhibitors of ROR gamma transcriptional activity | AID 2546, 2010 | Drosophila S2 Gal4-VP16 UAS-luciferase, luminescence, 20 h | Potency, µM (doses to about 53.6 µM), for the others: at the top dose activity, negative = inhibition, actives largely listed as inhibitors | hit rate 3.5% among 310,000;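 also: Gal4-VP16 expression switched on by copper sulfate through the metallothionein promoter; % is scaled to controls: 0 for no effect and ±100 for the full control effect; nearly all actives have a fitted effect of over 50% in size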
# GLP1R inv ag = qHTS of GLP-1 Receptor Inverse Agonists (Inhibition Mode); Glucagon-like peptide 1 receptor (Homo sapiens), P43220; HEK293 GLP-1R CRE-luciferase, luminescence, 24 h; GLP-1R form is constitutively active; Potency, µM (doses to about 38.3 µM), without a hit: top-dose activity change, negative = inhibition, usual class: inhibitors; hit rate 1.6% among 410,000; also: % is scaled to controls: 0 for no effect and ±100 for the full control effect; nearly all actives have a fitted effect of over 55% in size
#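 Constitutively active GLP-1R drives a cAMP-responsive luciferase in stably transfected HEK293 cells; test compounds are added after overnight (12 h) attachment and left 24 hr, and signal loss in luminescence marks inhibition.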
# Active calls of the source: *; ? = inconclusive; · = not tested or not shown; [ ] = another dose, or the depositor's remark. Calls follow the shape of the dose curve; as a rule, active = well fitted curve in the direction sought with a large enough effect; inconclusive = small, poorly fitted or top-dose-only effect, or another doubt; inactive = no such curve, though single readings can be large; an effect the other way counts as inactive or inconclusive. Potency is read from the fitted curve at half-maximal effect.
SMILES,GLP1R cytotox,GLP-1R agonist,RORgamma inh,VP16 counter,GLP1R inv ag
Cc1ccc2nc(-c3ccc(NC(=O)COc4ccccc4C(C)(C)C)cc3)sc2c1,0%,·,·,·,1%
CCOCN(C(=O)Cn1c(CO)nc2ccccc21)c1c(C)cccc1CC,3%,1%,-16%,2%,?
Cc1cc(Cl)cc2sc(NC(=O)c3ccco3)nc12,-16%,1%,-6%,?,9%
CCOC(=O)c1c(C)[nH]c(C)c1S(=O)(=O)N1CCC(C(=O)Nc2ccc(OC)c(OC)c2)CC1,0%,·,·,·,1%
CCCOc1ccc(NC(=O)CC2C(=O)N(CC)C(=S)N2CCCN2CCN(Cc3ccccc3)CC2)cc1 (centres undefined),?,-3%,?,?,7.1µM*
COc1ccc(NC(=O)Nc2ccc3c(c2)CCC3)cc1OC,-34%,1%,9%,-1%[10 µM],-6%
Nc1nc2c(nc(Sc3ccc(Cl)cc3)n2C2OC(CO)C(O)C2O)c(=O)[nH]1 (centres undefined),·,·,0%,-1%,·
Cc1nn(Cc2ccccc2)c(C)c1/C=N/NC(=O)c1ccccc1O,-1%,-6%,11µM*,18µM*,40%
Cc1ccc(CN(Cc2ccco2)C(=O)COc2ccc(Cl)cc2)o1,-3%,·,·,·,?
CCCCCCCCCCCCC/C=C/[C@@H](O)C(CO)NC(C)=O (some centres undefined),·,·,-13%,1%,·
C=CCOc1ccccc1CN1CCC(C(=O)Nc2cccc(-c3ccn[nH]3)c2)CC1,?,-7%,-25%,-14%,7.9µM*
Cc1ccc(NC(=S)Nc2cccc(S(=O)(=O)Nc3c(C)n(C)n(-c4ccccc4)c3=O)c2)cc1,-1%,1%,11µM*,4%,2%
O=C(N/N=C1\CCCc2c1[nH]c1ccc(Cl)cc21)c1ccncc1,?,0%,17%,-9%,7.1µM*
COc1ccc(CC(=O)NCc2ccccn2)cc1OC,7%,2%,11µM*,-6%,2%
COC(=O)Cc1ccc(NC(=S)NCc2ccc(S(N)(=O)=O)cc2)cc1,12%,5%,0%,-3%,19%
COC(=O)c1ccc(C(=O)NC(=S)Nc2nc3c(s2)CC(C)CC3)cc1 (centres undefined),-6%,0%,1µM*,2µM*,16%
O=c1c2cc(Cl)ccc2nc(-c2ccc(Cl)c(Cl)c2)n1O,-15%,-3%,-56%,3%,-14%
CCn1c(SCC(=O)Nc2oc(-c3ccccc3)c(-c3ccccc3)c2C#N)nnc1-c1ccco1,31%,-10%,25%,-19%,?
Cc1cccc(-c2nc(CCNC(=O)COc3ccccc3)cs2)c1,-5%,·,·,·,13%
COc1ccc(CNC(=O)CC(c2ccc(OC)c(OC)c2)N2Cc3ccccc3C2=O)cc1 (centres undefined),-3%,5%,·,·,9%
CC(C)c1ccc2[nH]c(O)c(N=NC(=S)NCCc3ccccc3)c2c1,-6%,6%,2µM*,2.2µM*,?
Cc1ccc(/C=C2\SC(=S)N(CCCC(=O)Nc3cccnc3)C2=O)cc1,-2%,-4%,6.3µM*,2.2µM*,?
CC(C)CC(CC(C)C)=NNC(=O)c1ccc2c(c1)OCO2,-8%,3%,13µM*,5%,?
CCCC(=O)N(CCN(Cc1ccccc1)C(=O)CCC)Cc1ccccc1,-24%,1%,24%,0%,13µM*
O=C1C[C@@H](O)[C@@H](O)[C@H]2[C@@H]3C(=O)N(c4cccc(Oc5ccccc5)c4)C(=O)[C@@H]3CC[C@H]12,·,·,8%[10 µM],-3%[10 µM],·
SMILES,GLP1R cytotox,GLP-1R agonist,RORgamma inh,VP16 counter,GLP1R inv ag
CCN(c1ccccc1)S(=O)(=O)c1ccc(-c2cc(C)no2)s1,-31%,·,·,·,?
CN(C)c1ccc(C(=O)c2ccccc2)cc1,-14%,6%,33%,13%,-5%
COc1c(/C=N/Nc2ccc([N+](=O)[O-])cc2[N+](=O)[O-])c(C)nn1-c1ccccc1,-13%,-7%,-1%,-4%,0%
O=C(NC1CCCCCCC1)c1cc(F)c(F)cc1Cl,2%,8%,43%,-17%,?
Cc1cc(Br)ccc1NC(=O)C(NS(=O)(=O)c1cccs1)c1ccccc1 (centres undefined),-9%,·,·,·,?
COc1ccc(CNC(=S)Nc2ccccc2)cc1,-2%,-5%,7.1µM*,10µM*,-12%
CN(C)CCNc1ccc(CO)c2oc3ccc(O)cc3c(=O)c12,?,-30%,·,·,10µM*

# Source: PubChem (National Center for Advancing Translational Sciences (NCATS))
